FLuc inh = Firefly luciferase inhibition profiling of diverse chemical library using quantitative high-throughput screening | purified P. pyralis luciferase, luminescence, biochemical | AID 1347043, 2019 | Potency, µM (series often up to 115 µM), most hits filed as inhibitors | 76,000 tested, 2.5% active | Luciferin 4-monooxygenase (Photinus pyralis), P08659; also: % is scaled to controls: 0 for no effect and ±100 for the full control effect; nearly all actives have a fitted effect of over 65% in size
Target sequence (P08659 whole entry, looked up): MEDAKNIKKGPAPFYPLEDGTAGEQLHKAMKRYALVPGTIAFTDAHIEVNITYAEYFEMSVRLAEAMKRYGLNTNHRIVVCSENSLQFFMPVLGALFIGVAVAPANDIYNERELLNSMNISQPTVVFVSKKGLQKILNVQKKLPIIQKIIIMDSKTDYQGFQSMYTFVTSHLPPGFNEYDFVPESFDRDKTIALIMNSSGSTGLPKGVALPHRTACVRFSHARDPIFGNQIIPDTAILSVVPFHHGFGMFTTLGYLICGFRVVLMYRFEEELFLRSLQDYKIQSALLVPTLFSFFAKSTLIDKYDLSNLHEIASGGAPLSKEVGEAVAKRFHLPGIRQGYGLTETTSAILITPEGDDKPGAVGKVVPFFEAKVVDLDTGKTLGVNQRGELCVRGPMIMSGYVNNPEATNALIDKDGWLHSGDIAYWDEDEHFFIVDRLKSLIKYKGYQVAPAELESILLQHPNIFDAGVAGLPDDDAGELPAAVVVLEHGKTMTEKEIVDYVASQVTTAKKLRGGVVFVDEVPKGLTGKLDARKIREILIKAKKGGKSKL
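Purified P. pyralis luciferase (10nM final) in 50mM Tris acetate pH 7.5, 10mM Mg acetate, 0.01% Tween-20, 0.05% BSA with 10uM D-luciferin and 10uM ATP. Compounds titrated qHTS. Luminescence imaged on CCD.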
NIH3T3 tox = Cytotoxic Profiling in NIH 3T3 Cell Line of Diverse Libraries Using Quantitative High-Throughput Screening. NIH 3T3 viability, CellTiter-Glo ATP luminescence, 48-72 h. Potency, µM (highest dose often 96.7 µM), without a hit: at the highest dose activity change, negative = cytotoxicity, usual class: inhibitors. 94,000 tested, 4.3% active; also: % is scaled to controls: 0 for no effect and ±100 for the full control effect; nearly all actives have a fitted effect of over 55% in size
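Cytotoxicity is measured as loss of cellular ATP: NIH 3T3 cells (400/well) are exposed to compound for 48 or 72 hr at 37 °C, then CellTiter-Glo luminescence is imaged after 10 min at room temperature.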
hNpr1 antagonist = Natriuretic polypeptide receptor (hNpr1) antagonism - Primary qHTS; Atrial natriuretic peptide receptor 1 (Homo sapiens), P16066; HEK293 hNpr1 GloSensor cGMP, ANP-stimulated luminescence; Potency, µM (doses to about 46.3 µM), for the others: at the highest dose activity change, negative = inhibition, hits mostly inhibitors; 76,000 tested, 1.6% active; calls by dose curve; also: % is scaled to controls: 0 for no effect and ±100 for the full control effect; nearly all actives have a fitted effect of over 60% in size
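HEK293 cells stably expressing human Npr1 and cGMP GloSensor pGS-40F, loaded 2 h with 2% GloSensor reagent, given compound 30 min at room temperature. Luminescence read before and 20 min after 0.1 nM hNppA.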
HEK293 tox = Cytotoxic Profiling in HEK 293 Cell Line of Diverse Libraries Using Quantitative High-Throughput Screening. AID 1345083, 2018. HEK 293 viability, ATP luminescence (CellTiter-Glo), 48-72 h. Potency, µM (titrated, usually from 115 µM), without a hit: top-dose activity change, negative = cytotoxicity, usual class: inhibitors. 94,000 tested, 6.6% active; also: % is scaled to controls: 0 for no effect and ±100 for the full control effect; nearly all actives have a fitted effect of over 60% in size
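ATP-coupled CellTiter-Glo luminescence served as viability read-out, recorded 10 min after reagent addition at room temperature. HEK 293 cells, 250 cells/well, had been incubated with pintool-transferred compound for 48 or 72 hr at 37 degree Celsius.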
Npr1 antag conf = Natriuretic polypeptide receptor (hNpr1) antagonism - Confirmation. HEK293 hNpr1 cGMP GloSensor luminescence, ANP-stimulated. 1,400 tested, 76% active. AID 1347044, 2019. Potency, µM (top dose mostly 57.6 µM), inactives show at the highest dose activity change, negative = inhibition, hits mostly inhibitors. shares compounds with hNpr1 antagonist; calls by dose curve; also: nearly all actives have a fitted effect of over 70% in size
Npr2 selectivity = Natriuretic polypeptide receptor (hNpr2) antagonism - Subtype selectivity assay. shares compounds with hNpr1 antagonist. HEK293 hNpr2 GloSensor cGMP luminescence, CNP-stimulated. Potency, µM (titrated, usually from 57.6 µM), without a hit: at the highest dose activity change, negative = inhibition, most hits filed as inhibitors. 1,400 tested, 67% active. AID 1347046, 2019; calls by dose curve; also: nearly all actives have a fitted effect of over 70% in size
FLuc inh counter = Natriuretic polypeptide receptor (hNpr1) antagonism - Confirmation firefly luciferase (FLuc) inhibition counterscreen. Potency, µM (doses to about 57.6 µM), for the others: at the top dose activity change, negative = inhibition, usual class: inhibitors. shares compounds with hNpr1 antagonist. 1,400 tested, 0.7% active. purified FLuc enzyme, luminescence, Km substrate; also: 0% is about no effect
GloSensor ctrl = Natriuretic polypeptide receptor (hNpr1) antagonism - Counterscreen GloSensor control cell line; Potency, µM (series often up to 57.6 µM), without a hit: at the highest dose activity change, negative = inhibition, usual class: inhibitors; 1,400 tested, 69% active; shares compounds with hNpr1 antagonist; AID 1347051, 2019; HEK293 GloSensor cGMP, SNP-stimulated, luminescence; calls by dose curve; also: % is scaled to controls: 0 for no effect and ±100 for the full control effect; nearly all actives have a fitted effect of over 70% in size
* marks the source's active call; other numbers are inactive results; i = inactive; ? = inconclusive; . = not tested or not shown; [ ] = dose if it differs, or a comment. Hits are enriched below; roughly 11% of the tested compounds scored in any of these assays. Unless noted, calls follow the shape of the dose curve; as a rule, active = well fitted curve in the direction sought with a large enough effect; inconclusive = small, poorly fitted or top-dose-only effect, or another doubt; inactive = no such curve, though single readings can be large; an effect the other way counts as inactive or inconclusive. Potency is read from the fitted curve at half-maximal effect.

SMILES	FLuc inh	NIH3T3 tox	hNpr1 antagonist	HEK293 tox	Npr1 antag conf	Npr2 selectivity	FLuc inh counter	GloSensor ctrl
COc1ccc(C2Cn3nnc(C(=O)N4CCN(C(=O)c5sccc5C)CC4)c3CO2)cc1 (stereo not given)	i	-8%	?	?	22µM*	27µM*	1%	22µM*
COc1ccc(NC(=O)Cn2c(-c3ccccc3)nc(C)cc2=O)cc1	i	?	-25%	?	.	.	.	.
CN(Cc1cccn1C)C(=O)NC1CCCC1	i	?	2%[70.6 µM]	?	.	.	.	.
COc1ccc(-n2nc(C3CCN(C(=O)C(C)(C)C)CC3)[nH]c2=O)cc1	i	?	4%	2%	.	.	.	.
COc1ccc(C(=O)Nc2ccc(-c3noc([C@@H]4CCCN4Cc4c[nH]c5ccccc45)n3)cn2)cc1	i	?	10µM*	?	11µM*	19µM*	-5%	11µM*
Cc1nn2c(c1-c1ccnn1C(C)C)N(Cc1cccc(C#N)c1)CCC2	i	14µM*	?	14µM*	2.8µM*	?	-1%[86.2 µM]	?
Cc1nn(-c2ccccc2)c2c1C(C)N(C1CCN([S+](=O)([O-])c3ccc(C4CC4)cc3)C1)C2=O (stereo not given)	.	?	.	-33%	.	.	.	.
CC1(COCC2CC2)COc2ccc(C(=O)Nc3cccnc3)cc2N1 (stereo not given)	?	-24%[138 µM]	?	?	-30%[86.2 µM]	-26%[86.2 µM]	-18%[86.2 µM]	-21%[86.2 µM]
Cn1cnc(S(=O)(=O)N2CCCCC2c2noc(COCc3ccc(F)cc3)n2)c1 (stereo not given)	.	-16%	.	?	.	.	.	.
CN(Cc1ccc(C2CC(=O)Nc3n[nH]c(C4CCC4)c32)o1)S(C)(=O)=O (stereo not given)	i	i	5%	i	.	.	.	.
COc1ccc(-c2cc(N3CCCN(C(=O)c4cccc(Br)c4)CC3)n[nH]2)cc1	i	?	?	?	?	14µM*	-9%	-21%
Oc1ccc(-c2nc(C3CC3)nc3c2CCN(Cc2cccc4ccccc24)CC3)cc1	i	?	-24%	18µM*	-27%[86.2 µM]	?	2%[86.2 µM]	-32%[86.2 µM]
COc1cccc(CC(=O)NC2CCN(c3cc(-c4ccc(Cl)cc4)[nH]n3)CC2)c1	i	-24%	?	-30%	?	?	-3%	?
Cc1ccccc1NC(=O)c1cnc2c(c1)N(C(=O)Cc1cn(C)c3ccccc13)CCC2	i	?	-15%[70.6 µM]	?	.	.	.	.
Cc1ccc(-c2cc(N3CCCN(C(=O)c4ccccn4)CC3)n[nH]2)cc1C	i	i	-1%	?	.	.	.	.
COc1ccc(-c2noc(-c3cccn3CC(=O)N3CCOc4ccc(C)cc43)n2)cc1F	i	-27%	-1%	?	.	.	.	.
C#CCN(C)C(=O)C[C@@H]1c2nc(NC(=O)CCCCC)sc2C[C@@H]2[C@](C)(CO)[C@H](O)CC[C@]21C	i	-6%	-4%	-12%	.	.	.	.
CNC(=O)CN(C)Cc1cc(Cl)ccc1OCC(O)CN1CCCCCC1 (stereo not given)	i	?	1%	?	.	.	.	.
CC1=NS(=O)(=O)N(Cc2ccccc2)C=C1C(=O)OCc1noc(-c2ccc(C)c(C)c2)n1	i	?	11µM*	?	17µM*	?	-2%	15µM*
Cc1nc2cnccn2c1C(=O)NCC1CC1	.	-12%[138 µM]	.	0%[172 µM]	.	.	.	.
O=C(c1cccc2[nH]ccc12)N1CCCC(n2cc(-c3nc(C4CC4)no3)nn2)C1 (stereo not given)	i	?	11µM*	?	27µM*	?	-1%	?
O=C(Cc1ccsc1)N1CCC(Cc2nc(-c3ccc(F)cc3)no2)CC1	i	?	5µM*	?	4.8µM*	4.8µM*	3%	3.9µM*
O=C(c1ccccc1)N1Cc2[nH]cnc2C[C@H]1c1nc(-c2ccncc2)no1	i	-27%[174 µM]	1%[70.6 µM]	-17%[172 µM]	.	.	.	.
COc1ccc(C(=O)NC2CCN(c3cc(-c4ccc(OC)cc4)[nH]n3)CC2)cc1	i	?	-19%	?	.	.	.	.
COC[C@@H]1CN(Cc2c(OC)cccc2OC)C[C@H]1c1ccncc1	i	?	6.3µM*	35µM*	15µM*	15µM*	0%	14µM*
SMILES	FLuc inh	NIH3T3 tox	hNpr1 antagonist	HEK293 tox	Npr1 antag conf	Npr2 selectivity	FLuc inh counter	GloSensor ctrl
COc1cccc(C(=O)N2CCCN(c3cc(-c4ccc(C)c(C)c4)[nH]n3)CC2)c1OC	i	?	10µM*	40µM*	24µM*	22µM*	-11%	24µM*
O=C1COc2ccc(-c3ccc(Cl)cc3)nc2CN1Cc1ccccc1	i	?	?	63µM*	31µM*	22µM*	3%[86.2 µM]	?
c1ccc(Oc2cc3c(cn2)NCCN(Cc2ccsc2)C3)cc1	i	-23%[138 µM]	4%[70.6 µM]	?	.	.	.	.
COc1ccc(C(=O)Nc2ccc(-c3noc([C@@H]4CCCN4CCCc4ccccc4)n3)cn2)cc1	i	?	13µM*	16µM*	17µM*	19µM*	-24%	14µM*
O=C(CCCc1ccccc1)N1CCC(Cc2nncn2-c2ccccc2)C1 (stereo not given)	.	-33%	.	-22%	.	.	.	.
O=C(Nc1ccc(F)c(Cl)c1)C1CCc2sc(C(=O)N3CCOCC3)cc2C1 (stereo not given)	i	?	8.9µM*	28µM*	11µM*	12µM*	4%	9.7µM*
COc1ccc(-c2noc(COC(=O)C3=CN(C)S(=O)(=O)N=C3C)n2)cc1	i	-24%	7.9µM*	?	12µM*	17µM*	-8%	14µM*
